MazEF act: increases E. coli MazEF RNase cleavage of RNA; P0AE70; FAM/BHQ RNA-DNA oligo cleavage fluorescence, 5 h; activation, % at 20 µM; 350,000 tested, 0.32% active; AID 504720; in the data active = activation above about 50%
Target sequence (P0AE70 whole entry, looked up): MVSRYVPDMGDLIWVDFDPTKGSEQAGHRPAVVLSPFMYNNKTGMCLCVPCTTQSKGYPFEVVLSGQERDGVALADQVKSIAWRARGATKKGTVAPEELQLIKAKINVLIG
ugtP null kill: kills S. aureus RN4220 lacking UgtP | growth inhibition, % (no concentration beside the values) | AID 1259309 | 330,000 tested, 0.54% active | S. aureus RN4220 ugtP deletion, OD600 growth, 16 h; in the data active = growth inhibition above about 68%
PriA SSB inh: K. pneumoniae PriA-SSBct interaction inhibition. 430,000 tested, 0.6% active. AlphaScreen SSBct-PriA binding, biotinylated peptide. inhibition, % at 33 µM; in the data active = inhibition mostly above about 37%, no sharp cut-off; inactive = mostly below about 20%
BJeLR viability: kills HRASV12-expressing BJeLR cells; inhibition, % (no concentration beside the values); 300,000 tested, 0.17% active; BJeLR (HRASV12) viability, CellTiter-Glo ATP luminescence, 48 h; in the data active = inhibition above about 50%
Sa RN4220 lethal: kills Staphylococcus aureus RN4220. S. aureus RN4220 growth, OD600, 16 h. AID 1259311. inhibition, % (no concentration beside the values). 330,000 tested, 0.33% active; in the data active = inhibition above about 85%
Hits are given with their value; 0 = inactive; - = no result given; ! = not confirmed by another sample. In the library only some 1.2% were active in any assay of this set; here they are far more common.

SMILES | MazEF act | ugtP null kill | PriA SSB inh | BJeLR viability | Sa RN4220 lethal
S=C(NNc1ccnc2cc(Cl)ccc12)Nc1ccccc1Cl | 0 | 0 | 40.0 | 0 | 0
COc1ccc(NS(=O)(=O)c2ccc(O)c(NC(=O)c3cc4c(C)nn(-c5ccc(F)cc5)c4s3)c2)cc1 | 0 | 83.7 | 0 | 0 | 0
COc1ccc(/C=C/c2ccc3c(Br)ccc(O)c3n2)cc1 | 0 | 0 | 0 | 0 | 0
O=C(NN=C(Cc1ncc[nH]1)c1ccccc1)c1ccncc1 | - | 0 | 47.9 | - | 0
Oc1[nH]c(=S)sc1C=C1N=c2ccccc2=N1 | 0 | 0 | 0 | 0 | 0
Cc1cc(C(=O)COC(=O)c2cc(Cl)ccc2N)c(C)n1Cc1ccco1 | 0 | 99 | 0 | 0 | 0
COC(=O)Nc1nc(CC(=O)NCCC2=CCCCC2)cs1 | - | - | 0 | - | -
O=[N+]([O-])c1cc(Br)c(Nc2ccccc2)c([N+](=O)[O-])c1 | 0 | 0 | 0 | 59.9 | 0
N#CC1=C2N=C(N)c3c(sc4c3CCCCC4)N2C2=C(C(=O)CCC2)C1c1ccccc1 (stereo unspecified) | 0 | 0 | 44 | 0 | 0
COc1cc(N2Cc3ccccc3C2)ccc1C=O | 0 | 0 | 0 | 0 | 0
CCN(CC)c1ccc(Nc2nc(-c3cccnc3)cs2)cc1 | 0 | 0 | 41 | 0 | 0
CS(=O)(=O)Nc1cccc(C2=NN(S(C)(=O)=O)C(c3ccc4c(c3)OCO4)C2)c1 (stereo unspecified) | 0 | 0 | 0 | 0 | 0
COc1cccc(-c2sc3ccc(OC)cc3c2-c2ccc(OC)cc2F)c1 | 0 | 90 | 0 | - | 0
O=C(CCCCCCC(=O)Nc1ccccc1)NO | 0 | 0 | 0 | 72 | 0
CCc1ccc2nc(N(CCCN(C)C)C(=O)c3ccc(S(=O)(=O)N4CCCC4)cc3)sc2c1 | 0 | 0 | 0 | 0 | 0
N#CC1=C(N)Oc2c(ccc3ccccc23)C1c1cccs1 (stereo unspecified) | 59.1 | - | 0 | 0 | -
C(=NNC1=Nc2cccc3cccc1c23)c1ccccc1 | - | - | 0 | - | -
Cc1ccc(-c2csc3ncnc(N4CCN(S(=O)(=O)c5ccc(C#N)cc5)CC4)c23)cc1 | 0 | - | - | - | -
N#CC(=NNc1ccccc1)C(=N)N1CCOCC1 | - | 0 | 0 | - | 0
Cc1ccc(-c2cc(C(F)F)nc(N3CCC(C)CC3)n2)cc1 | 0 | 91.4 | 0 | 0 | 0
COc1ccc(NC(=O)CSc2nccn2-c2cccc(OC)c2)cc1 | 0 | 0 | 0 | 0 | 0
Cc1ccsc1C(=O)c1sccc1C | 0 | 0 | 0 | 0 | 0
COc1ccc(CCNC(=O)c2cc(S(=O)(=O)N(C)C)ccc2N2CCCC2)cc1OC | 0 | 0 | 0 | 0 | 0
Fc1cccc(C=NNC(=S)Nc2ccccc2Cl)c1 | - | 93 | 0 | - | 0
Cc1ccc(C(=O)CSc2nnc(-c3ccc4[nH]c(C)c(C)c4c3)o2)cc1C | 0 | 97.5 | 0 | 0 | 0
SMILES | MazEF act | ugtP null kill | PriA SSB inh | BJeLR viability | Sa RN4220 lethal
CN(C)CCN(C(=O)c1ccc2ccccc2c1)c1nc2c(F)cc(F)cc2s1 | 0 | 0 | 37.0! | 0 | 0
O=[N+]([O-])c1ccc(S(=O)(=O)NN=C2CCCCC2)cc1 | 119 | 0 | 0 | - | 0
CCC(=O)NC(NC(=S)Nc1cccc2cccnc12)C(Cl)(Cl)Cl (stereo unspecified) | 0 | 0 | 0 | 0 | 0
Nc1n[nH]c(C(=O)N/N=C\c2cccs2)n1 | - | - | 50.0 | - | -
Cc1csc(NC(=O)/C=C/c2ccncc2)n1 | - | - | 0 | - | -
Nc1nnnn1N=Cc1cc([N+](=O)[O-])ccc1O | - | 0 | 0 | - | 0
CC(C)(C)N(C(=O)c1cc(=O)c2ccccc2o1)C(=O)N1CCCCC1 | - | - | 0 | - | -
COc1cccc2c1C(=O)c1c(O)c3c(c(O)c1C2=O)CC(O)(C(C)=O)CC3OC1CC(O)C(O)C(C)O1 (stereo unspecified) | 0 | - | 0 | - | -
Cc1cc(C=O)c(C)n1-c1ccc(NC2CCCC2)c([N+](=O)[O-])c1 | 0 | 0 | 67.5 | 0 | 0
CCn1cc(C(=O)O)c(=O)c2cc(F)c(N3CCN(S(=O)(=O)c4ccc(NC(C)=O)cc4)CC3)cc21 | 0 | 99 | 0 | 0 | 99
CC(C)COC(=O)c1cccc2c1-c1ccccc1C2=NO | - | 96 | 0 | - | 0
O=C(NCc1ccccc1Cl)C(=O)NCC(c1ccc(F)cc1)N1CCOCC1 (stereo unspecified) | - | - | 0 | - | -
